The full list was thinned out, with hits kept by preference.
12-LOX inh: ALOX12 (human) lipoxygenase inhibition; purified 12hLO, xylenol orange hydroperoxide absorbance; 1.1% of 580,000 active; P18054; Potency, µM (highest dose often 108 µM), without a hit: at the top dose activity change, negative = inhibition, most hits filed as inhibitors; also: potency is read from the fitted curve at half-maximal effect
Target sequence (P18054 whole entry, looked up): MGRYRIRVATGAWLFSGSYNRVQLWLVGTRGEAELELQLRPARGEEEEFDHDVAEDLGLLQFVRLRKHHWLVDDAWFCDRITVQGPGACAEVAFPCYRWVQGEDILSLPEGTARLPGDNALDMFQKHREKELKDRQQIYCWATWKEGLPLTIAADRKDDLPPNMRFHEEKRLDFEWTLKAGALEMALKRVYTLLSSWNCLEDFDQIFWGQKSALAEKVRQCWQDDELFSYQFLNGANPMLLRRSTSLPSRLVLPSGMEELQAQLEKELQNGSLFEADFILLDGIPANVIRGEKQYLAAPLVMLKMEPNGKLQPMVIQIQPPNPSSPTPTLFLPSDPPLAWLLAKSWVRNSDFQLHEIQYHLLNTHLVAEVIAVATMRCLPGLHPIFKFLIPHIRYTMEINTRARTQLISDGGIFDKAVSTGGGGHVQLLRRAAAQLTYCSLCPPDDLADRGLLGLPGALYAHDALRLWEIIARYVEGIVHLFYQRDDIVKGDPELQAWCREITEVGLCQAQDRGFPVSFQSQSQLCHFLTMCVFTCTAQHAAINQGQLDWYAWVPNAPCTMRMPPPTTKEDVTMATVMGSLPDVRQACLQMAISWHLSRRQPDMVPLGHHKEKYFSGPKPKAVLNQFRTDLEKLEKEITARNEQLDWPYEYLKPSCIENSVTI
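Hydroperoxide product was detected by ferrous iron/xylenol orange as the 573 to 405 nm absorbance ratio. Arachidonic acid at 40 uM (final) was turned over for 30 min at room temperature by 150 nM human 12hLO, pH 7.0 Hepes buffer, after 15 min compound preincubation.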
DT40 TDP1 no CPT: qHTS for Inhibitors of human tyrosyl-DNA phosphodiesterase 1 (TDP1): qHTS in cells in absence of CPT. Potency, µM (doses to about 46.2 µM), inactives show at the highest dose activity change, negative = growth inhibition, hits mostly inhibitors. DT40 Tdp1-/- hTDP1 cells, no CPT, ATP luminescence, 48 h. 15% of 420,000 active; also: potency is read from the fitted curve at half-maximal effect; nearly all actives have a fitted effect of over 55% in size
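Readout: luminescence from CellTiter-Glo after 30 min in the dark at RT. Cells: DT40 Tdp1-/- with stable hTDP1, 400/well. Exposure: compounds alone, ≥48 hr, 37 °C.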
HT1080NT lethal: kills 2HG-producing HT-1080-NT fibrosarcoma cells | Potency, µM (doses to about 46.1 µM), inactives show at the highest dose activity, negative = less viability, usual class: cytotoxic | HT-1080-NT fibrosarcoma viability, CellTiter-Glo ATP luminescence, 48 h | AID 686970 | 1.6% of 360,000 active;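 also: NT is the 2HG producing partner of a matched IDH1 knockdown line; potency is read from the fitted curve at half-maximal effect; 0% = DMSO-treated cells and -100% = media-only wells without cells; nearly all actives have a fitted effect of over 55% in size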
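HT-1080-NT; 750 cells/well; 5% FBS RPMI; 48 h compound, 37 degrees C; CellTiter-Glo luminescence; curve fitting and curve-class assignment.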
HT1080 IDH1KD tx: HT-1080 IDH1 knockdown cell toxicity (counter line); Potency, µM (highest dose often 46.1 µM), for inactives: top-dose activity, negative = toxicity, hits mostly cytotoxic; HT-1080 IDH1 knockdown viability, ATP luminescence, 48 h; 2% of 360,000 active; AID 686971;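 also: potency is read from the fitted curve at half-maximal effect; 0% = DMSO wells and -100% = cell-free medium wells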
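HT-1080-IDH1KD cells (IDH1 knocked down), 750/well in RPMI with 5% FBS, treated with compound 48 h at 37 degrees C. Viability by CellTiter-Glo luminescence, normalised to DMSO and no-cell wells; concentration-response curves classed.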
DT40 TDP1 CPT: DT40-hTDP1 cell growth loss with CPT. chicken DT40 Tdp1-/-;hTDP1 cells + 20 nM CPT, ATP luminescence, 48 h. Potency, µM (titrated, usually from 46.2 µM), for inactives: at the top dose activity change, negative = growth inhibition, actives largely listed as inhibitors. 12% of 420,000 active. AID 686979; also: potency is read from the fitted curve at half-maximal effect; nearly all actives have a fitted effect of over 55% in size
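Chicken DT40 Tdp1-/- cells complemented with human TDP1, 400 cells/well, exposed to compounds plus 20 nM camptothecin for at least 48 h at 37 C; viability read as ATP content by CellTiter-Glo luminescence.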
IL-1B inflam inh: inhibitors of inflammasome signaling (IL-1 beta secretion); THP-1 LPS/ATP IL-1B secretion, AlphaLISA, 16 h; stronger effect = lower value; activity change, % at 57.5 µM; 4.7% of 360,000 active; in the data active = activity change below about -50%; inconclusive = mostly about -30% to -49%
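THP-1 cells pretreated 1 hr with compounds (up to 57.5 uM final), then stimulated with LPS (250 ng/mL final) plus ATP (1.25 mM final); secreted IL-1B measured by AlphaLISA after 16 hr, decreased signal indicating inhibition.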
Starred values were filed as active, the others as inactive; ? = inconclusive; / = no result given; [ ] = dose if it differs, or a comment. Unless noted, calls follow the shape of the dose curve; as a rule, active = well fitted curve in the direction sought with a large enough effect; inconclusive = small, poorly fitted or top-dose-only effect, or another doubt; inactive = no such curve, though single readings can be large; an effect the other way counts as inactive or inconclusive. Unless noted, % is scaled to controls: 0 for no effect and ±100 for the full control effect.

SMILES	12-LOX inh	DT40 TDP1 no CPT	HT1080NT lethal	HT1080 IDH1KD tx	DT40 TDP1 CPT	IL-1B inflam inh
CC(C)(C)C(=O)NCCCC(=O)NCC(C)(C)c1ccccc1	-34%	/	/	/	/	/
O=C(N[C@@H]1CN(c2ccncn2)C[C@H]1CO)c1cccc(Cl)c1	57%	/	/	/	/	/
COc1cc(C#N)ccc1OC(C)C(=O)Nc1cc(C)ccc1C (configuration not stated)	-2%	/	/	/	/	/
CC1=C(C(=O)OC2CCCCC2)C(c2ccco2)C2=C(CC(C)(C)CC2=O)N1 (configuration not stated)	-9%	?	6%	1%	18µM*	-14
O=C(CSc1cccc(C(F)(F)F)c1)N1CCN(S(=O)(=O)c2ccccc2)CC1	-26%	?	-7%	-13%	?	-55*
COc1ccc(N2CCN(C(=O)c3cn(C4CCCCC4)c(=O)c4c3c3ccccc3n4C)CC2)cc1	5%	21µM*	/	/	23µM*	/
COc1cccc(/C=C/c2onc(C)c2S(=O)(=O)N2CCC(C(=O)N3CCC(C)CC3)CC2)c1	?	16µM*	/	/	?	/
N#CC1CCN(C(=O)c2nc(-c3cccc(C(F)(F)F)c3)c3cnccn23)CC1	21%	/	/	/	/	/
CCC(C)NCCOc1ccc(C)cc1[N+](=O)[O-] (configuration not stated)	?	-21%	3%	5%	0%	-54*
CN(Cc1cccnc1)c1nc2c(c(=O)[nH]1)CCN(Cc1cc(F)cc(F)c1)CC2	23%	/	/	/	/	/
CSc1ccc(C(=O)C2CCCN(C(=O)c3ccsc3)C2)cc1 (configuration not stated)	-26%	?	4%	11%	?	0
CC(C)(C)c1ccc(C(=O)Nc2ccccc2C(=O)Cc2ccccc2)cc1	-3%	/	/	/	/	/
S=C(Nc1ccc(Cl)cc1Cl)NC1CCN(Cc2ccccc2)CC1	-26%	16µM*	-20%	-12%	21µM*	4
COc1ccc(NC(=S)NC(NC(=O)CCl)C(Cl)(Cl)Cl)c([N+](=O)[O-])c1 (configuration not stated)	/	?	-20%	-14%	?	-50*
O=C1N(Cc2ccccc2)CCOC12CCN(Cc1cccc(F)c1)CC2	-8%[176 µM]	/	/	/	/	/
COc1ccccc1NC(=O)/C=C/c1ccc2c(c1)OCO2	0%	?	?	-15%	16µM*	6
CN(C)CCP(=O)(c1ccccc1)c1ccccc1	10%	?	-2%	9%	7%	20
CCC(C)NC(=O)C1COC2(CCC(C)CC2)N1C(=O)c1ccccc1F (configuration not stated)	24%	/	/	/	/	/
CC(C)(C)c1ccc(OCCSc2nc(-c3cccs3)nc3cc(=O)[nH]n23)cc1	-18%	?	/	/	18µM*	/
COC(=O)Nc1ccc(S(=O)(=O)N2CCC(C(=O)N(C)C3CCCCC3)CC2)cc1	-2%	26µM*	-9%	-6%	?	2
Cc1cc(Nc2ccccc2F)n2nc(-c3ccccc3)nc2n1	0%	?	/	/	?	/
COc1ccc(C(C(=O)NC2CCCCC2)N(C(=O)c2sc(C)nc2C)c2ccc(OC)cc2)cc1 (configuration not stated)	?	-22%	3%	-4%	?	5
CCCCC1C=CCN1C(=O)c1cc(COc2ccc(F)cc2F)[nH]n1 (configuration not stated)	72%	/	/	/	/	/
CCCc1cc(C(=O)Cc2ccc(F)cc2)c(O)cc1O	?	?	23µM*	21µM*	?	20
CCC(=O)N1N=C(c2ccc(NS(=O)(=O)c3ccccc3)cc2)CC1c1ccco1 (configuration not stated)	59%	23µM*	-22%	0%	?	-6
SMILES	12-LOX inh	DT40 TDP1 no CPT	HT1080NT lethal	HT1080 IDH1KD tx	DT40 TDP1 CPT	IL-1B inflam inh
Cc1cccc(NC(=O)c2c(NC(=O)c3cccs3)sc3c2CCC(C)C3)c1 (configuration not stated)	?	10µM*	/	/	23µM*	/
CCOC(=O)c1cc(=O)n2nc(-c3ccccc3F)nc2s1	-5%	23µM*	18%	1%	?	-24
CCNC(=O)N[C@H]1CC[C@]2(C)CC[C@@H](C(C)C(=O)NC3CCCCC3)[C@H](O)[C@H]2[C@@H]1C (some centres not stated)	-4%[176 µM]	/	/	/	/	/
CC(/C=C1\SC(=S)N(CCCC(=O)Nc2ccc(C(=O)O)cc2)C1=O)=C\c1ccccc1	45µM*	?	?	?	?	-20
CCC(=O)N1CCc2cc(Br)cc(S(=O)(=O)N3CCCC(C(=O)N(C)c4ccc(Br)cc4)C3)c21 (configuration not stated)	-14%	?	/	/	18µM*	/
CSCCC1NC(=O)N(CC(=O)Nc2c(Cl)cc(Cl)cc2Cl)C1=O (configuration not stated)	?	?	-3%	?	16µM*	-5
COc1ccc(-c2cc(N3CCCN(C(=O)c4cccc(Cl)c4)CC3)n[nH]2)cc1	45%	/	/	/	/	/
CCCc1n[nH]c2c1/C(=N\OCC)CC(C)(C)C2	40µM*	-1%	-9%	-12%	-1%	-6
CC(C)C[C@H]1COc2cc(Br)ccc2S(=O)(=O)N1Cc1cccc(Cl)c1	-4%	/	/	/	/	/
O=C(NNC(=O)c1cccnc1SCc1cccc([N+](=O)[O-])c1)c1ccc(F)cc1	-8%	12µM*	-18%	-11%	23µM*	-1
CC(c1nnc(SCC(=O)c2c(N)n(C3CC3)c(=O)[nH]c2=O)n1-c1ccc(F)cc1)N(C)C (configuration not stated)	2%	2.9µM*	-1%	2%	4%	-4
O=C(N[C@@H]1C[C@H](Cn2cc(C3CC3)nn2)[C@@H](O)[C@H]1O)C1CCOCC1	63%[176 µM]	/	/	/	/	/
CC1CN(c2ccc(Cl)cc2)C(=O)CN1C(=O)CCn1cccc1 (configuration not stated)	-13%	/	/	/	/	/
O=C(COC(=O)COc1ccc(Cl)cc1)Nc1cccnc1Cl	12%	-5%	0%	3%	-2%	9

Compound activity from PubChem.
